Screening results (PubChem BioAssay)
Compounds with a hit are over-represented: about 1.5% of the library has one in this group of screens.
rTrxR1 inhibitor: rat TrxR1 inhibition | O89049 | recombinant rTrxR1, NADPH fluorescence consumption, selenite substrate | Potency, µM (top dose mostly 114 µM), actives largely listed as inhibitors | 390,000 tested, 1% active | AID 588453; further: nearly all actives have a fitted effect of over 65% in size
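Rat TrxR1 (90 nM in the dispensed reagent) was pre-reduced with 400 uM NADPH for 5 min at room temperature, then incubated with compound for 15 min. After 400 uM selenite was added, NADPH fluorescence (Ex 340/Em 450 nm) was followed for 8 min.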
mIDH1 inhibitor: blocks human mutant IDH1 R132H enzyme | Potency, µM (doses to about 76.6 µM), usual class: inhibitors | O75874 | IDH1-R132H enzyme, NADPH consumption, diaphorase/resazurin fluorescence | 390,000 tested, 0.093% active | AID 602179; further: nearly all actives have a fitted effect of over 65% in size
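IDH1-R132H (0.5 ug/mL) preincubated 30 min with compound, then NADPH (0.016 mM) and alpha-KG (2 mM) added; 80 min at RT, pH 7.5. Remaining NADPH coupled via diaphorase/resazurin to fluorescence (540/590 nm); concentration-response curves normalized to no-enzyme control.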
Eya2 inh: Eya2 (human) phosphatase inhibition. recombinant Eya2, OMFP fluorescence dephosphorylation (OMFP is methylfluorescein phosphate). Potency, µM (doses to about 76.9 µM), hits mostly inhibitors. 330,000 tested, 0.006% active. AID 488837
Target sequence (O00167 whole entry, looked up): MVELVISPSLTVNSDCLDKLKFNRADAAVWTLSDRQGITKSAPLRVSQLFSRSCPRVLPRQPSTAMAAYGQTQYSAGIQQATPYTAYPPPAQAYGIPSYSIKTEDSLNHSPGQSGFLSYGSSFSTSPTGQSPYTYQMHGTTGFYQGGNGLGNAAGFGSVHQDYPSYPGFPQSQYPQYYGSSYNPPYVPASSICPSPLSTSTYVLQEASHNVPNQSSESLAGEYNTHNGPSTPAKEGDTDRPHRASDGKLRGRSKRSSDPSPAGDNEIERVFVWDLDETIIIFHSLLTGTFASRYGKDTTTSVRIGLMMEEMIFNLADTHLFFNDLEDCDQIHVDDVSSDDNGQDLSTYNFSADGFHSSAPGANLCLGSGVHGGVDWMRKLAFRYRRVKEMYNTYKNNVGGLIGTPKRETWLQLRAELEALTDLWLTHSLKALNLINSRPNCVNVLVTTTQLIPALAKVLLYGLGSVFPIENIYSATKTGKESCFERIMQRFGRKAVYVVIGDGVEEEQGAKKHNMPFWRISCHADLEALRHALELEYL
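Eya2 (0.2 uM) preincubated 10 min at ambient with compound, then OMFP substrate added at 50 uM; 10 min reaction in 50 mM HEPES pH 7.5, 50 mM NaCl, 5 uM MgCl2, 0.05% BSA, 1 mM DTT. Fluorescence read at Ex 485/Em 525 nm.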
TrxR1 substrate: rat thioredoxin reductase 1 substrate activity. O89049. purified TrxR1 substrate turnover, NADPH consumption readout. Potency, µM (doses to about 114 µM). 390,000 tested, 0.01% active; further: nearly all actives have a fitted effect of over 50% in size
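Rat TrxR1, dispensed at 90 nM, was prereduced with 400 uM NADPH (final) for 5 min at ~22 deg C, then incubated with compound 15 min before 400 uM selenite. A first-read NADPH fluorescence drop versus no-compound background flagged substrates.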
Coupling enz: coupling enzyme interference in Giardia aldolase counter-screen; coupling enzyme system counterscreen, AmpLite Red fluorescence; activity change, negative = inhibition, % at 58.2 µM, hits read low; 290,000 tested, 0.67% active; AID 2472; in the data active means activity change below about -30%
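Counterscreen lacking aldolase: glyceraldehyde-3-phosphate coupling-enzyme reagent preincubated 10 min at RT with compound (at 57.5 uM final), then substrate/coupling system with AmpLite Red added; fluorescence read at 525/598 nm after 20 min RT.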
Of the large screens only hits and unclear results are named; the others gave an inactive call. Unless noted, the call rests on the fitted dose curve; in most records, active means well fitted curve in the direction sought with a large enough effect; inconclusive means small, poorly fitted or top-dose-only effect, or another doubt; inactive means no such curve, though single readings can be large; an effect the other way counts as inactive or inconclusive.

CC(=O)c1ccc2noc(-c3ccc(C)cc3)c2c1	rTrxR1 inhibitor 7.1µM
CC1(C)CC(=O)C2=C(C1)OC1=C(C(=O)CC(C)(C)C1)C2c1cc([N+](=O)[O-])cc([N+](=O)[O-])c1O	Coupling enz -36
Nc1[nH]c(=S)[nH]c(=O)c1N=O	none (no result: mIDH1 inhibitor, Eya2 inh, Coupling enz)
COc1cc(NS(=O)(=O)c2ccc([N+](=O)[O-])cc2)c2ncccc2c1	none (no result: rTrxR1 inhibitor, mIDH1 inhibitor, Eya2 inh, TrxR1 substrate)
CC1(C)c2ccccc2N2CC(=O)NC21/C=C/c1ccco1 (centres undefined)	rTrxR1 inhibitor inconclusive
CCOC(=O)c1c[nH]c(=S)n(-c2ccccc2)c1=O	none (no result: Coupling enz)
CN(C)S(=O)(=O)c1cccc(NC(=S)N/N=C/c2ccc(O)c(O)c2O)c1	rTrxR1 inhibitor inconclusive, Coupling enz -56
COc1ccc(/C=C/C(=O)c2ccncc2)c2ccccc12	Coupling enz -43
C=CCN1C(=O)N/C(=C/c2ccc(C)o2)C1=O	rTrxR1 inhibitor 50µM, Coupling enz -39
Cc1ccc(NC(=O)CN2C(=O)N/C(=C/c3ccc(C)o3)C2=O)cc1	rTrxR1 inhibitor inconclusive
CN(C)CC/C=C1/c2ccccc2CS(=O)(=O)c2ccccc21	none (no result: Eya2 inh, Coupling enz)
CCN(CC)c1ccc(/C=C/C(=O)c2cccnc2)cc1	none
Cc1ccc(/C=C/C(=O)N2CCN(c3ncccn3)CC2)o1	rTrxR1 inhibitor 22.4µM
C#CCSc1nncn1C(=O)/C=C/c1ccccc1	rTrxR1 inhibitor 22µM
Cc1ccc(C(=O)N2C(=S)C(c3ccc(F)cc3)=NC23CCN(C)CC3)cc1	rTrxR1 inhibitor 20µM
Cc1ccc(-n2c(-c3ccccc3)nsc2=NC#N)cc1	none (no result: mIDH1 inhibitor, Eya2 inh, Coupling enz)
Cc1ccc(/C=C/C(=O)N2CCN(c3ccc(F)cc3)CC2)o1	none
COc1ccc(NC(=S)N2CCN(C(c3ccccc3)c3ccccc3)CC2)cc1OC	none
NC(=O)Nc1ccc(/C=C2\C=Cc3ccccc32)cc1	none (no result: mIDH1 inhibitor, Eya2 inh, Coupling enz)
O=C(/C=C/c1ccc(Cl)cc1)c1cccnc1	rTrxR1 inhibitor 31.6µM
COc1ccc2c([N+](=O)[O-])c(Cl)[nH]c2c1	rTrxR1 inhibitor 14µM, Coupling enz -32
COc1ccccc1CN=Cc1[nH]c2ccc(Br)c(Cl)c2c1O	Coupling enz -44
Cc1ccc(CS(=O)(=O)c2ncc(Cl)c(C(=O)Nc3ccc(OC(F)F)cc3)n2)cc1	rTrxR1 inhibitor 28µM (no result: Coupling enz)
Cc1ccccc1S(=O)(=O)Cc1ccc(C(=O)NC2CCCCCC2)o1	none
COc1ccc(C(=O)n2nc(-c3ccco3)nc2NCc2cccs2)cc1	rTrxR1 inhibitor 22µM (no result: Eya2 inh, Coupling enz)
O=C(Cc1ccc(OCC2CCCCC2)cc1)NO	none (no result: mIDH1 inhibitor, Eya2 inh, Coupling enz)
Cc1ccc(C)c(S(=O)(=O)N2CCN(C(=O)/C=C/c3ccco3)CC2)c1	rTrxR1 inhibitor 7.94µM (no result: Coupling enz)
CC(=O)Nc1ccc(/C=C/c2ccccn2)cc1	rTrxR1 inhibitor inconclusive (no result: mIDH1 inhibitor, Eya2 inh, Coupling enz)
COC(=O)c1cn[nH]c1NC(=S)Nc1ccccc1C	rTrxR1 inhibitor 0.79µM
C/C=C(\NNC(C)=O)c1ccc(O)cc1	rTrxR1 inhibitor inconclusive (no result: mIDH1 inhibitor, Eya2 inh, Coupling enz)
CCOc1cccc(C2C=C(c3ccc4c(c3)OCO4)NC(c3ccc(Cl)cc3)N2)c1O (centres undefined)	none (no result: mIDH1 inhibitor, Eya2 inh, Coupling enz)
CC(=O)N(c1ccc(Cl)cc1)c1cn(C(C)=O)c2ccccc12	none
Cc1ccccc1NC(=O)c1nc(SCc2ccccc2F)ncc1Cl	none (no result: mIDH1 inhibitor, Eya2 inh, Coupling enz)
CC1(C)CC(=O)C2=C(C1)OC(N)=C(C#N)[C@@H]2c1ccccc1[N+](=O)[O-]	rTrxR1 inhibitor 20µM
COc1ccc(CCN2C(=O)c3[nH]nc(-c4ccccc4O)c3C2c2cccc(O)c2)cc1OC (centres undefined)	none
O=C(c1ccco1)N1CCc2ccccc21	none
CCOc1ccccc1/C=N/NC(=O)c1cccc(S(=O)(=O)N(CC)CC)c1	Coupling enz -38
C=CCOc1c(Br)cc(CNc2ccc(NC(=O)C(C)C)c(OC)c2)cc1OC	Coupling enz -45
O=C(O)c1ccc2cc(-c3ccc(O)c(C45CC6CC(CC(C6)C4)C5)c3)ccc2c1	none (no result: rTrxR1 inhibitor, mIDH1 inhibitor, Eya2 inh, TrxR1 substrate)
CC(/C=C/c1ccco1)=N\NC(=O)C(O)c1ccccc1 (centres undefined)	rTrxR1 inhibitor 17.8µM
COc1ccc(Cl)c(Cn2cnc3c(cnn3C(C)(C)C)c2=O)c1F	none (no result: mIDH1 inhibitor, Eya2 inh, Coupling enz)
COc1cc(Nc2ccccc2Cl)c([N+](=O)[O-])nc1[N+](=O)[O-]	rTrxR1 inhibitor 0.4µM
N#Cc1ccc(/C=C/C(=O)c2cccnc2)cc1	rTrxR1 inhibitor 22.4µM
